This is a sample that favours compounds with a hit; in the whole collection about 10% have one here.
CtBP-E1A blk: CtBP/E1A binding inhibition; AlphaScreen GST-E1A/His-CtBP binding, 1536-well; stronger effect = lower value; activity change, % (no concentration beside the values); hit rate 0.49% among 340,000; AID 651724; in the data active = activity change below about -65%; inconclusive = mostly about -30% to -63%; note: % is set by controls: 0 for no effect and ±100 for the full control effect
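AlphaScreen with 125 nM GST-E1A and 125 nM His-CtBP (5X stocks) in Tris pH 8.0, 300 mM NaCl, BSA, Tween 20, TCEP. Compounds preincubated 2 h at 37 deg C, then glutathione donor/nickel acceptor beads added for 1 h at 37 deg C in dark.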
BAZ2B inh: inhibitors of human BAZ2B bromodomain; Q9UIF8; AlphaScreen BAZ2B-H3K14Ac peptide displacement; Potency, µM (series often up to 114 µM), for inactives: top-dose activity change, negative = inhibition, actives largely listed as inhibitors; hit rate 4.4% among 360,000; AID 504333; note: potency is the fitted concentration of half-maximal effect; % is set by controls: 0 for no effect and ±100 for the full control effect; nearly all actives have a fitted effect of over 60% in size
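Protein-peptide AlphaScreen: BAZ2B 50 nM, b-H3K14Ac 50 nM, 1x PBS pH 7.4 + 0.01% Tween-20. Preincubation 30 min RT; cpd 30 min RT (top 110 uM); beads 20 min RT, light-protected.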
Six1-Eya2 blk: inhibitors of human Six1/Eya2 interaction; hit rate 0.56% among 360,000; AlphaScreen GST-Six1/His-Eya2 binding, biochemical; stronger effect = lower value; activity change, % (test concentration not listed); Q15475+O00167; in the data active = activity change below about -65%; inconclusive = mostly about -30% to -63%; note: % is set by controls: 0 for no effect and ±100 for the full control effect
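Homogeneous AlphaScreen proximity assay pairing GST-Six1 with His-tagged Eya2 (added as 5X mix: 250 nM and 500 nM) in 50 mM Tris pH 8.0, 300 mM NaCl, 1 mM TCEP. Glutathione donor and nickel acceptor beads; 1 h, 37 °C, dark.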
HP1b binding inh: inhibitors of HP1-beta chromodomain binding to methylated histone tails. AlphaScreen HP1-beta / biotin-H3K9me3 peptide binding. Potency, µM (top dose mostly 114 µM), inactives show top-dose activity change, negative = inhibition, hits mostly inhibitors. hit rate 0.56% among 390,000; note: potency is the fitted concentration of half-maximal effect; nearly all actives have a fitted effect of over 70% in size
Target sequence (P83916 whole entry, looked up): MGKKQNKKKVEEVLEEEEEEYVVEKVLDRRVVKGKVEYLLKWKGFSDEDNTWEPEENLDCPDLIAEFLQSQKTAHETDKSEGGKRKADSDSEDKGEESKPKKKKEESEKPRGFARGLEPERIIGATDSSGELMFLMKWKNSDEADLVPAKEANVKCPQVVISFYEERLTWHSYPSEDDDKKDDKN
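Compound inhibition of the preformed complex between 50 nM HP1-beta and 50 nM biotinylated H3K9me3 peptide was read by AlphaScreen. Buffer was PBS pH 7.4 with 0.01% Tween-20. Incubations ran 30 min at room temperature, with 10 ug/mL donor/acceptor beads.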
JMJD2A Tudor: JMJD2A Tudor domain (human) inhibition; O75164; AlphaScreen JMJD2A-Tudor / H3K4me3 peptide binding; Potency, µM (top dose mostly 114 µM), inactives show at the highest dose activity change, negative = inhibition, usual class: inhibitors; hit rate 4.4% among 390,000; AID 504339; note: potency is the fitted concentration of half-maximal effect; % is set by controls: 0 for no effect and ±100 for the full control effect; nearly all actives have a fitted effect of over 50% in size
G9a inh: inhibitors of human histone lysine methyltransferase G9a. Q96KQ7. Potency, µM (top dose mostly 102 µM), inactives show top-dose activity, negative = inhibition, usual class: inhibitors. hit rate 8.8% among 350,000. G9a H3K9 monomethylation, AlphaScreen, 2 h; note: potency is the fitted concentration of half-maximal effect; % is set by controls: 0 for no effect and ±100 for the full control effect; nearly all actives have a fitted effect of over 75% in size
Target sequence (Q96KQ7 913-1193 limits assumed): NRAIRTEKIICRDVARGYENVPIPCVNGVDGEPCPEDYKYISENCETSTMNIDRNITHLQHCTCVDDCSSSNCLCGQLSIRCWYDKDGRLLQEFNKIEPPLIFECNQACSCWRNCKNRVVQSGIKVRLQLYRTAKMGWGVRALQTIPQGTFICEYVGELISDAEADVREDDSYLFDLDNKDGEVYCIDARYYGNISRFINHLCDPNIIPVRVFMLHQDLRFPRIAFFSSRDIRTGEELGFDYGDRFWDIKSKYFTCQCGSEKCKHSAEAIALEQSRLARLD
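Quantitative HTS format: methyltransferase activity on a biotin-tagged H3K9 peptide is measured by AlphaScreen, using a rabbit anti-monomethyl-H3K9 antibody with streptavidin donor and anti-IgG acceptor beads. Final levels are 20 nM enzyme, 500 nM peptide, 20 uM SAM; 2 h RT.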
* marks the source's active call; other numbers are inactive results; ? = inconclusive; nt = no result given; [ ] = another dose, or the depositor's remark. Unless noted, calls come from the whole dose curve; as a rule, active = well fitted inhibition curve with a large enough effect; inconclusive = small, poorly fitted or top-dose-only effect; inactive = no such curve, though single readings can be large or run the other way.

SMILES	CtBP-E1A blk	BAZ2B inh	Six1-Eya2 blk	HP1b binding inh	JMJD2A Tudor	G9a inh
CC(C)(C)c1ccc(Oc2ccc(NC(=O)CCC(=O)OCC(=O)c3ccccc3)cc2)cc1	nt	-1%	nt	25%	5%	1%[59 µM]
Cn1c(N)c(C(=O)CSc2nnc(C3CC3)n2Cc2ccccc2)c(=O)n(C)c1=O	3	nt	-11	20%[57 µM]	-9%	nt
Cc1nc(C)c(-c2csc(Nc3ccc(N)cc3)n2)s1	nt	28µM*	-1	?	50µM*	40µM*
CC(C)c1ccccc1NC(=O)Nc1nc(C(N)Cc2ccc(C(F)(F)F)cc2)cs1 (configuration not stated)	2	nt	-4	nt	nt	nt
O=C1CN(C(=O)c2ccc(S(=O)(=O)N3CCCC3)cc2)C(c2ccccc2)c2cc(Br)ccc2N1 (configuration not stated)	nt	0%	nt	26%	-17%	-21%[59 µM]
CCCCNC(=S)Nc1ccc(OC)nc1	-12	-15%	-12	-6%	-9%	56µM*
Cc1oc(=O)c(NC(=O)c2ccccc2)cc1C(=O)c1ccccc1	5	-6%	-1	23%	-25%	nt
Cc1ccc(C2Cc3cc(O)c(O)cc3CN2)cc1 (configuration not stated)	0	nt	1	?	8.9µM*	nt
Cn1ccc(C(=O)NC(=S)Nc2ccc([N+](=O)[O-])cc2O)n1	-6	-32%	-28	-3%	-28%	25µM*
C=C(C)CC(c1ccccc1)N(C(C)=O)c1ccco1 (configuration not stated)	nt	-39%	6	25%	-6%	-32%
CC1CN(c2nnnn2-c2ccccc2)CC(C)O1 (configuration not stated)	4	nt	7	19%	-13%	-24%[59 µM]
COc1ccccc1CNC(=O)CCc1c(C)nn(-c2ccc(N3CCOCC3)nn2)c1C	nt	-3%	nt	37%	5%	4%[59 µM]
CCN1Cc2cccc(C(=O)Nc3ccc(F)cc3)c2C1=O	nt	11%	nt	37%	-12%	20%[59 µM]
Cc1ccc(S(=O)(=O)N2CCOCC2)cc1NC(=O)COC(=O)CNC(=O)c1ccc(C(C)(C)C)cc1	-9	-28%	-2	11%	-20%	50µM*
COc1cc(CCN(C(C)=O)C2C(=O)Nc3ccccc3N=C2c2ccc3c(c2)OCO3)cc(OC)c1 (configuration not stated)	-1	nt	-11	nt	nt	nt
CCOc1ccc(C(O)(c2ccccc2)C(CN2CCCC2)c2ccccc2)cc1 (configuration not stated)	-2	-14%	0	8%	14µM*	-34%
Cc1ccc2c(c1)c(C)c(C)n2CC(O)Cn1nc(C)c(Br)c1C (configuration not stated)	-16	45µM*	-27	-36%	50µM*	?
C=CCc1ccc(OCCCNCc2ccccc2)c(OC)c1	nt	50µM*	-3	?	28µM*	nt
CCn1c(-c2ccc(-c3ccccc3)cc2)c[nH]c1=S	-10	-29%	-13	21%	-36%	?
O=C(Nc1ccc(F)cc1F)c1ccc2ncsc2c1	-5	-1%	0	33%	4%	15%[59 µM]
CCOC(=O)c1c(NC(=O)C[n+]2ccc(Cc3ccccc3)cc2)sc(C)c1C	-3	-27%	-4	1%	-24%	45µM*
CC(c1ccc(F)cc1)n1cc(C(=O)NCCN(C)C)nn1 (configuration not stated)	3	-36%	1	55%	4%	45µM*
COc1cc(OC)c(OC)cc1/C=C1\CCC(C2CCCC2)C1=O (configuration not stated)	nt	25µM*	-3	-3%	?	?
CN1C(=O)C(=C2CCCCCC2)SC1=S	-4	2%	-5	75%	1%	45µM*
O=C(COC(=O)C(c1ccccc1)c1ccccc1)NCc1ccco1	1	?	-9	13%	-23%	-20%
SMILES	CtBP-E1A blk	BAZ2B inh	Six1-Eya2 blk	HP1b binding inh	JMJD2A Tudor	G9a inh
Cc1ccc(OCC(=O)NNC(=S)NC(=O)C2CCCCC2)c(C)c1	-3	-14%	-11	13%	-35%	18µM*
O=C(O)CSc1nc(-c2ccccc2)c(-c2ccccc2)[nH]1	nt	-37%	-2	-5%[57 µM]	?	50µM*
Cc1ccccc1OCC(=O)Nc1ccc(S(=O)(=O)N(Cc2ccccc2)c2ccccc2)cc1	nt	-4%	nt	41%	79µM*	-6%[59 µM]
CCc1ccc(/C=C/C(=O)c2c(C)cc(C)[nH]c2=O)cc1	0	5%	-1	42%	-3%	56µM*
COc1ccc(NC(=O)C(C)Sc2cc(-c3ccccc3)nc(C)n2)cc1Cl (configuration not stated)	nt	1%	nt	49%	11%	4%[59 µM]
Cc1cc(SCC(=O)NCc2ccc(F)cc2)nc(=O)[nH]1	nt	3%	nt	48%	14%	5%[59 µM]
Cc1ccc(C(=O)CNc2ccc(C)cc2C)cc1	-15	-12%	-18	-15%	?	-1%[0.501 µM]
Cc1c([N+](=O)[O-])cc(N2C(=O)C=CC2=O)cc1[N+](=O)[O-]	0	nt	-10	35µM*	22µM*	nt
CCn1c2ccccc2c2cc(/C=N/n3cnnc3)ccc21	-9	2%	1	15%	-18%	13%[59 µM]
CSc1nc(C)c(C(=O)C[n+]2ccc(C)cc2)cc1C#N	nt	-3%	-6	54%	-10%	-8%
COc1cc([N+](=O)[O-])c2ncsc2c1	2	-15%	2	43%	-11%	5%[59 µM]
Oc1ccc2ccccc2c1CNc1ccc2ccccc2c1	-23	nt	-19	?	32µM*	nt
Cn1c(=O)[nH]c(=O)c2c1nc(N1CCCCC1)n2C/C=N/NC(=O)c1cc(Br)ccc1O	?	9%	-5	29%	-21%	52%[12.7 µM]
Oc1ccc(/C=N/N=C/c2ccc(O)c(O)c2)cc1O	-8	10µM*	-24	-27%	7.9µM*	35µM*
COc1cccc(NC(=O)N2CCCC2C(=O)NC2CCCC2)c1 (configuration not stated)	-24	-15%	-5	-3%	5%	-1%
Cc1cccc(C)c1NC(=O)Cn1nnc(C(=O)Nc2c(C)cccc2C)c1N	nt	nt	nt	15%	-8%	1%[59 µM]
Cc1[nH][nH]c(=O)c1C(c1cc2c(cc1Br)OCO2)c1c(C)[nH][nH]c1=O	nt	-4%	-4	27%	-2%[11.4 µM]	50µM*
OCCN(CCO)c1ccc2ccccc2c1	-6	-25%	1	11%	-28%	?
Cc1cccc(Nc2cc(C)c3c(O)cccc3n2)c1C	-7	40µM*	-10	-3%	45µM*	50µM*
CC1CCCN(CC(O)COc2ccc(Cl)cc2)C1 (configuration not stated)	4	1%	2	7%	-5%	9%[2.33 µM]
CN(C)CCCN(C(=O)c1ccc(S(=O)(=O)N(C)Cc2ccccc2)cc1)c1nc2cc3c(cc2s1)OCO3	-29	?	?	-15%	50µM*	50µM*
Cc1sc(/C=C2\C(=O)ON=C2c2ccccc2)cc1Br	nt	-8%	nt	nt	nt	13%[59 µM]

Bioassay records: PubChem, National Center for Advancing Translational Sciences (NCATS)
